# Measured values: ChEMBL document CHEMBL1157539, “Thousands of chemical starting points for antimalarial lead identification” (Nature, 2010)
# Key:
# Assay type in all cases: functional
# Plasmodium falciparum [1] = assay: GSK_TCMDC: Inhibition of Plasmodium falciparum 3D7 in whole red blood cells, using parasite LDH activity as an index of growth. Test compounds present at 2uM
# Plasmodium falciparum [2] = assay: GSK_TCMDC: Inhibition of Plasmodium falciparum Dd2 in whole red blood cells, using parasite LDH activity as an index of growth. Test compounds present at 2uM
# HepG2 = assay: GSK_TCMDC: Percent inhibition of human HepG2 cell line. Test compounds present at 10uM.
Compound,Inhibition (Plasmodium falciparum [1]) [%],Inhibition (Plasmodium falciparum [2]) [%],Inhibition (HepG2) [%]
CCOc1ccc(Nc2nc(N)c3ccccc3n2)cc1.Cl,90,6,28
Cc1ccc(NC(=O)NC2CCN(c3ccnc4cc(Cl)ccc34)CC2)cc1.O=C(O)C(F)(F)F,100,47,4
CNC(=S)NCc1cnc2ccccn12,97,0,0
O=C(Nc1ccc(Br)cc1)N(CCN1CCOCC1)CC(O)COCc1ccc(F)cc1.O=C(O)C(F)(F)F (centres undefined),90,3,5
CCCCCN1CCC(NS(=O)(=O)c2ccc(C(=O)Nc3cccc(C(F)(F)F)c3)cc2)C1.O=C(O)C(F)(F)F (centres undefined),94,0,14
Cc1ccc(NC(=O)Nc2ccc(Cl)c(C(F)(F)F)c2)cc1-c1ccc(C(=O)Nc2ccncc2)cc1,99,99,77
CN(CCCCNC(=O)c1ccc(-c2ccccc2)cc1)C1CCc2c(O)cccc2C1.O=C(O)C(=O)O (centres undefined),100,21,24
CN(C)CCN(C)C(=O)c1cc(-c2ccncc2)c(-c2ccc(Cl)c(O)c2)o1.Cl,97,34,0
COc1ccc(C=NN=c2cc(C)[nH]c3ccc(C)cc23)c2ccccc12.Cl,94,55,28
Cc1cc(C(=O)Nc2ccc(-c3ccccc3)cc2)no1,90,94,6
NC(=O)C1CCN(Cc2ccc(-c3ccc(-c4nc5cc(C(F)(F)F)ccc5[nH]4)s3)cc2)CC1.O=C(O)C(F)(F)F,99,91,22
O=C(N[C@@H](Cc1ccccc1)C(=O)NC1CCCCCC1)c1ccc(O)c(-c2cccc(C(F)(F)F)c2)c1,98,70,0
Cc1ccc(-c2nnc3c4ccccc4c(C)nn23)cc1S(=O)(=O)N1CCN(CCO)CC1,85,62,16
O=C(O)C(F)(F)F.c1cncc(CCNCc2ccc(-c3cccc(-c4nc5ccccc5[nH]4)c3)cc2)c1,100,99,39
Clc1ccc(CNCCCCCCNCc2ccc(Cl)cc2)cc1.O=C(O)c1ccc2ccccc2c1O,96,28,53
O=S(=O)(c1c(Cl)cccc1Cl)N1CCCCC(c2ccc(C(F)(F)F)cc2)=N1,99,98,11
c1ccc(-n2cncn2)cc1,93,96,0
Cc1cc(Nc2ccc(O)cc2)nc2cc(O)ccc12.Cl,100,9,0
COc1ccccc1N1CCN(Cc2c(NC(C)=O)sc(C)c2C)CC1,95,80,9
O=C(N[C@H]1CCN(Cc2ccc(OCCN3CCNCC3)c(Cl)c2)C1)c1ccc(Cl)c(Cl)c1.O=C(O)C(F)(F)F,100,5,50
CN(C)CCCN1CCN(C(=O)c2cc3cc(-c4ccccc4)ccc3n2S(=O)(=O)c2ccccc2)CC1,100,94,32
Fc1ccc2[nH]c(-c3cccc(-c4ccc(CNCc5ccccc5)cc4)c3)nc2c1.O=C(O)C(F)(F)F,100,89,27
CC(C)N(Cc1ccc(-c2ccc(C(F)(F)F)cc2)cc1)C(=O)Cn1c(SCc2cccc(F)c2F)cc(=O)c2cc(CN3CCCCC3)ccc21.Cl,100,59,97
Cc1cccn2c(=O)c3cc(C(=O)NC(C)c4ccccc4)c(=N)n(CCc4ccccc4)c3nc12 (centres undefined),100,82,5
COc1ccc2nc(-c3ccccc3)cc(NCCCNc3cc(-c4ccccc4)nc4ccc(OC)cc34)c2c1.Cl,99,99,100
COc1cc(Cc2cnc(N)nc2N)cc(CC(C)O)c1O (centres undefined),93,2,0
COc1ccc(N2CCN(CCCCNC(=O)c3ccc(NC(=O)c4cccc(Cl)c4)cc3)CC2)c(OC)c1,100,33,18
O=C(O)C(F)(F)F.O=S(=O)(NCCN1CCCC1)c1ccc(-c2cccc(CNCCc3cccs3)c2)cc1,95,30,41
